DT40 TDP1 CPT = qHTS for Inhibitors of human tyrosyl-DNA phosphodiesterase 1 (TDP1): qHTS in cells in presence of CPT. chicken DT40 Tdp1-/-;hTDP1 cells + 20 nM CPT, ATP luminescence, 48 h. Potency, µM (highest dose often 46.2 µM), inactives show at the highest dose activity change, negative = growth inhibition, hits mostly inhibitors. hit rate 12% among 420,000; further: nearly all actives have a fitted effect of over 55% in size
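Cell growth measured by CellTiter-Glo luminescence after a minimum 48 h, 37 C compound exposure with 20 nM CPT in Tdp1-knockout DT40 cells stably expressing hTDP1, seeded 400/well; qHTS titration format.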
HT1080 IDH1KD tx = qHTS for induction of synthetic lethality in tumor cells producing 2HG: qHTS for the HT-1080-IDH1KD cell line; HT-1080 IDH1 knockdown viability, ATP luminescence, 48 h; Potency, µM (doses to about 46.1 µM), for the others: at the top dose activity, negative = toxicity, hits mostly cytotoxic; hit rate 2% among 360,000;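 further: 0% = DMSO wells and -100% = cell-free medium wells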
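IDH1KD HT-1080 cells, 750/well, RPMI + 5% FBS; compound pinned after 2 h settling; 48 h, 37 °C; CellTiter-Glo luminescence; % activity normalised to DMSO and no-cell wells; curves fitted, classed by r2 and efficacy.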
KB-3-1 tox = qHTS assay for MDR1-selective chemotherapeutics: Primary screen using the parental adenocarcinoma cell KB-3-1 | AID 1347075, 2019 | Potency, µM (doses to about 46.1 µM), usual class: cytotoxic | hit rate 1.4% among 400,000 | KB-3-1 viability, CellTiter-Glo ATP luminescence, 72 h; further: nearly all actives have a fitted effect of over 60% in size
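Here the drug-naive KB-3-1 line serves as comparator for MDR sub-line selectivity; cells received compound titrations, 72 h at 37 °C, then CellTiter-Glo readout.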
DT40 TDP1 no CPT = qHTS for Inhibitors of human tyrosyl-DNA phosphodiesterase 1 (TDP1): qHTS in cells in absence of CPT; Potency, µM (doses to about 46.2 µM), for the others: at the top dose activity change, negative = growth inhibition, usual class: inhibitors; hit rate 15% among 420,000; DT40 Tdp1-/- hTDP1 cells, no CPT, ATP luminescence, 48 h; AID 686978, 2013; further: nearly all actives have a fitted effect of over 55% in size
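Seeded 400 DT40-hTDP1 cells/well (vehicle DMSO, no 20 nM CPT); pinned compounds; ≥48 hr at 37 °C; CellTiter-Glo luminescence as viability measure.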
HT1080NT lethal = qHTS for induction of synthetic lethality in tumor cells producing 2HG: qHTS for the HT-1080-NT fibrosarcoma cell line; Potency, µM (top dose mostly 46.1 µM), inactives show at the top dose activity, negative = less viability, hits mostly cytotoxic; hit rate 1.6% among 360,000; HT-1080-NT fibrosarcoma viability, CellTiter-Glo ATP luminescence, 48 h;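 further: NT is the 2HG producing partner of a matched IDH1 knockdown line; 0% = DMSO-treated cells and -100% = media-only wells without cells; nearly all actives have a fitted effect of over 55% in size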
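HT-1080-NT fibrosarcoma cells (2HG-overproducing), 750 cells/well in RPMI with 5% FBS, dosed after 2 h and incubated 48 h at 37C. CellTiter-Glo luminescence normalized to DMSO and no-cell wells; concentration-response curves fitted and classed.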
KB-V1 MDR tox = qHTS assay for MDR1-selective chemotherapeutics: Primary screen using the drug-selected MDR subline cells KB-V1; KB-V1 MDR cells viability, CellTiter-Glo, 72 h; Potency, µM (top dose mostly 46.1 µM), most hits filed as cytotoxic; hit rate 3.4% among 400,000; AID 1347076, 2019; further: nearly all actives have a fitted effect of over 60% in size
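Following 72 h at 37 degrees C with compound, KB-V1 cell viability was read by CellTiter-Glo luminescence, medium being phenol-red-free DMEM plus 10% FBS; concentration-response parameters came from normalized, curve-fitted qHTS data.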
* marks the source's active call; other numbers are inactive results; i = inactive; ? = inconclusive; . = no result given; [ ] = another dose, or the depositor's remark. This is a sample that favours compounds with a hit; in the whole collection about 19% have one here. The call rests on the fitted dose curve; in most records, active means well fitted curve in the direction sought with a large enough effect; inconclusive means small, poorly fitted or top-dose-only effect, or another doubt; inactive means no such curve, though single readings can be large; an effect the other way counts as inactive or inconclusive. Unless noted, on the % scale 0 is the no-effect control and ±100 the full control effect; potency means the concentration at half of the fitted maximal effect.

SMILES | DT40 TDP1 CPT | HT1080 IDH1KD tx | KB-3-1 tox | DT40 TDP1 no CPT | HT1080NT lethal | KB-V1 MDR tox
Cc1cccc(OCC(=O)Nc2cc(C)c(O)c(-c3nc4ccccc4o3)c2)c1 | 11µM* | . | i | ? | . | i
O=C1NC[C@H](CCCCN2C[C@H](Cc3ccccc3)N(CCC3CCCCC3)C(=O)C2=O)N(CCc2ccc(O)cc2)C1=O | 1% | 0% | i | -19% | 10% | i
CCOC(=O)N1CCc2c(sc3c2c(=O)n(-c2ccc(CC)cc2)c(=O)n3Cc2cccc(OC)c2)C1 | 13µM* | . | . | ? | . | .
Cc1cc(C)c(NC(=O)CSc2nc3c(c(=O)n2C)SC(C)C3)c(C)c1 (stereo unspecified) | 21µM* | 6% | i | 13µM* | 12% | i
CSCc1c(C(=O)N2CCCc3ccccc32)oc2ccccc12 | 15µM* | -4% | . | ? | -14% | .
CCN(CC)c1ccc(NC(=O)CCCCCN2C(=O)c3ccccc3C2=O)cc1 | -15% | -11% | i | ? | -6% | 4.6µM*
Cc1nc2cc(NC(=O)[C@@H]3C[C@@H](Sc4ccccn4)CN3C3CCCCCC3)ccc2s1 | 15%[9.04 µM] | . | . | 1% | . | .
COc1ccc(CC(=O)N/N=C/c2c(C)n(C)c3ccccc23)cc1OC | 9.2µM* | 13µM* | ? | 9.2µM* | ? | ?
Cc1ccc(Sc2ccc(N3CCCC(C(=O)Nc4ccc(F)cc4)C3)nn2)cc1 (stereo unspecified) | ? | . | i | ? | . | i
O=S(=O)(NC1CCCC1)c1ccc(S(=O)(=O)N(Cc2cccs2)CC2CCCO2)cc1 (stereo unspecified) | ? | 9% | i | -21% | 0% | ?
FC(F)(F)c1cc(-c2ccccc2)nc2cc(-c3ccccc3)nn12 | -20% | . | i | -23% | . | i
Cc1ccc2c(c1)c1c(n2CC(O)CN2C(=O)CNC2=O)C(=O)CCC1 (stereo unspecified) | 7% | 1% | i | 4% | 3% | i
CCC(NC(=O)c1cccc(Cn2cc([N+](=O)[O-])cn2)c1)c1ccc(C(C)C)cc1 (stereo unspecified) | -19% | ? | ? | -20% | -20% | 7.3µM*
ClCc1csc(-c2ccc(Cl)cc2)n1 | 13µM* | 9% | i | 15µM* | 5% | i
Cc1ccc([C@@H]2CC=C(C(=O)O)[C@H](c3ccc(Cl)cc3)N2S(=O)(=O)c2ccccc2C)cc1 | -16% | -21% | i | -10% | -10% | i
COc1cc(C(=O)Nc2nnc(CC(C)(C)C)s2)cc(OC)c1OC | 13µM* | . | i | ? | . | i
Cc1ccc(C)c(NC(=O)c2cc3ccccn3n2)c1 | -23% | 0% | i | -27% | 11% | ?
CC(=O)Nc1cccc(-c2ccnc3c2CC(C(=O)NCCC(F)(F)F)O3)c1 (stereo unspecified) | ? | 21µM* | ? | 23µM* | ? | i
COc1ccccc1NC(=O)CSc1nc2ncccc2[nH]1 | -7% | -11% | i | -14% | 6% | i
COc1ccc(C(=O)c2sc(Nc3cccc(OC)c3)c(C(=O)Nc3cccc(C)c3C)c2N)cc1 | 18µM* | ? | ? | 10µM* | ? | ?
COc1ccc(CNCC(O)(c2ccc(Cl)cc2)c2ccc(Cl)cc2)cc1OC | 15µM* | ? | i | 6.5µM* | ? | 7.3µM*
O=C(COC(=O)CNC(=O)c1ccc(Cl)c([N+](=O)[O-])c1)NC(=O)c1ccccc1 | -14% | 3% | i | 8% | 3% | i
O=C(OCC(=O)c1ccc[nH]1)c1ccc(S(=O)(=O)C(F)F)cc1 | 3% | 8% | i | 7% | 3% | i
Cc1cccc(C)c1OCC(=O)Nc1ccc(NC(=O)c2ccco2)cc1 | 26µM* | 2% | i | 21µM* | -8% | i
CCOc1ccccc1NC(=O)C1CCCN1S(=O)(=O)c1ccc2c(c1)C(C)(C)C(=O)N2C (stereo unspecified) | ? | . | i | ? | . | i
SMILES | DT40 TDP1 CPT | HT1080 IDH1KD tx | KB-3-1 tox | DT40 TDP1 no CPT | HT1080NT lethal | KB-V1 MDR tox
Cc1noc(C)c1CSCC(=O)N(C)CC(=O)Nc1ccc(Cl)c(Cl)c1 | ? | -11% | i | ? | -1% | 5.8µM*
COc1ccc(C2/C=C\CN(C(=O)c3ccccc3)CC(=O)N2Cc2cccc(F)c2)cc1 (stereo unspecified) | ? | 0% | i | -64% | -3% | i
CN1CCN(c2ccc(NC(=O)c3ccc(-c4ccc(Cl)cc4)o3)cc2)CC1 | 16µM* | 8.2µM* | ? | 21µM* | 5.8µM* | ?
COc1ccc(CN(C)C(=O)c2cccc(NS(=O)(=O)c3ccccc3)c2)c(OC)c1 | -27% | -7% | i | 0% | 5% | i
COc1cc(NC(=O)c2cc3c(C)nc4ccccc4c3o2)cc(OC)c1OC | 8.2µM* | 2% | i | 12µM* | 6% | ?
Cc1cc(NCCC(C)C)n2nc(C)c(-c3ccccc3)c2n1 | ? | ? | i | ? | ? | 21µM*
CC(C)N(Cc1ccccc1)C(=O)C1CCN(c2ncnc3c2nc2n3CCCCC2)CC1 | ? | -3% | i | 18µM* | -15% | i
Cc1nc2c(-c3ccccc3)c(C)nn2c(C)c1CCC(=O)N1CCN(c2ccc(F)cc2)CC1 | ? | . | i | ? | . | i
Cc1ccc2c(c1)N(CCCC(=O)NCC1COc3ccccc3O1)C(=O)CO2 (stereo unspecified) | -25% | 6% | i | -25% | 2% | i
CCOCCCNC(=O)c1cc(Sc2ccc(F)cc2)nc2ccccc12 | ? | -14% | i | ? | -2% | 21µM*
COc1cccc(N/C(SCc2cccc([N+](=O)[O-])c2)=C(/C#N)C(=O)NCc2cccs2)c1 | ? | 0% | i | 16µM* | -3% | i
CC(C)S(=O)(=O)c1csc(NC(=O)Nc2cccc([N+](=O)[O-])c2)c1Cl | 16µM* | 16% | 23µM* | 15µM* | -4% | ?
